Data taken from PubChem BioAssay (NCI).
This is part of a sample that, as a whole, favours compounds with a hit. Of some 79,000 tested, about 15% had one in any assay. A number with no mark means an inactive call. Calls of active or inactive are those of the source. Cut-off read from the data, not from the text of the source: active = growth inhibition above about 70%; inactive = the rest.

Legend:
[1] = NCI Yeast Anticancer Drug Screen. Data for the rad52 strain (AID 147);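 note: 0% = growth of vehicle-treated control cultures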; conditions: S. cerevisiae rad52 mutant growth inhibition, hits give high values
How it was run: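 Here a repair-compromised yeast strain receives each compound; its growth is then quantified and normalised to vehicle-only controls.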

[2] = NCI Yeast Anticancer Drug Screen. Data for the wt1 strain (AID 149);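 note: 0% = growth of vehicle-treated wt1 cultures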; conditions: S. cerevisiae wt1 strain (SPY 50644) growth inhibition, hits give high values
How it was run: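 Using yeast strain wt1, compound-induced growth inhibition was determined against vehicle-treated cultures.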

[3] = NCI Yeast Anticancer Drug Screen. Data for the rad50EPP+ strain (AID 151);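 note: 0% = growth of vehicle-treated control cultures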; conditions: S. cerevisiae rad50 mutant strain, hits give high values
How it was run: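 Read-out is yeast growth inhibition relative to vehicle; cells used were the rad50EPP+ strain.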

[4] = NCI Yeast Anticancer Drug Screen. Data for the mgt1 strain (AID 153); conditions: S. cerevisiae mgt1 mutant growth inhibition, hits give high values
How it was run: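 Measured: inhibition of mgt1 yeast growth by compound, normalized to vehicle-treated cultures.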

[5] = NCI Yeast Anticancer Drug Screen. Data for the rad50 strain (AID 155);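 note: 0% = growth of vehicle-only cultures of the same strain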; conditions: S. cerevisiae rad50 strain growth inhibition, hits give high values
How it was run: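 Relative growth inhibition (compound vs vehicle) was measured in yeast with a defined repair-gene alteration.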

[6] = NCI Yeast Anticancer Drug Screen. Data for the mec2-1 strain (AID 157); conditions: S. cerevisiae mec2-1 strain, hits give high values
How it was run: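 Using mec2-1 yeast: add compound, measure growth, express inhibition versus vehicle-treated cultures.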

[7] = NCI Yeast Anticancer Drug Screen. Data for the rad14 strain (AID 159);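 note: 0% = growth of vehicle-treated control cultures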; conditions: S. cerevisiae rad14 strain growth inhibition, hits give high values
How it was run: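 Screen for anticancer potential: a yeast strain altered in DNA damage repair is grown with compound, and reduced growth is quantified against vehicle controls.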

[8] = NCI Yeast Anticancer Drug Screen. Data for the sgs1 mgt1 strain (AID 161);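 note: 0% = growth of cultures given vehicle only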; conditions: S. cerevisiae sgs1 mgt1 strain, hits give high values
How it was run: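 This yeast growth screen uses a strain with defined DNA-repair lesions; compound-treated growth is compared with vehicle-treated growth.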

[9] = NCI Yeast Anticancer Drug Screen. Data for the CLN2oe strain (AID 163);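 note: 0% = growth of vehicle-only control cultures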; conditions: S. cerevisiae CLN2oe strain, hits give high values
How it was run: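 Whole-cell yeast growth assay. A strain engineered for altered cell-cycle control received compound, and inhibition relative to vehicle-treated cultures was recorded.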

[10] = NCI Yeast Anticancer Drug Screen. Data for the cln2 rad14 strain (AID 165);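 note: 0% = growth equal to vehicle treated cultures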; conditions: S. cerevisiae cln2 rad14 strain, hits give high values
How it was run: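 Yeast strain cln2 rad14, bearing defects in cell cycle control and DNA repair, serves as the test system; values reflect growth inhibition compared with vehicle.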

[11] = NCI Yeast Anticancer Drug Screen. Data for the bub3 strain (AID 167); conditions: S. cerevisiae bub3 mutant strain, hits give high values
How it was run: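 Screening used yeast with an engineered genetic alteration affecting cell cycle control. Compound-exposed cultures were compared with vehicle cultures, and reduced growth was taken as inhibition.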

[12] = NCI Yeast Anticancer Drug Screen. Data for the wt2 strain (AID 169);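 note: 0% = growth of vehicle-treated yeast cultures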; conditions: S. cerevisiae wt2 strain growth inhibition, hits give high values
How it was run: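 Treated yeast vs. vehicle-treated yeast: growth inhibition determined.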

[13] = NCI Yeast Anticancer Drug Screen. Data for the mlh1 strain (AID 171);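 note: 0% = growth of vehicle-treated control cultures of the same strain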; conditions: S. cerevisiae mlh1 strain growth inhibition, hits give high values
How it was run: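 A yeast strain with a defined genetic lesion serves as the test organism. Cultures receive compound or vehicle, and growth is measured.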

[14] = NCI Yeast Anticancer Drug Screen. Data for the sgs1 strain (AID 173);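 note: 0% = growth of vehicle-only control cultures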; conditions: S. cerevisiae sgs1 mutant, hits give high values
How it was run: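 A genetically defined yeast mutant is incubated with the test compound, and its growth is compared to that of the same strain given vehicle.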

[15] = NCI Yeast Anticancer Drug Screen. Data for the mlh1 rad18 strain (AID 175); conditions: S. cerevisiae mlh1 rad18 strain growth inhibition, hits give high values
How it was run: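 Steps: expose repair-defective yeast to compound; measure growth; express inhibition against vehicle-treated controls.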

[16] = NCI Yeast Anticancer Drug Screen. Data for the rad18 strain (AID 177); conditions: S. cerevisiae rad18 mutant growth inhibition, hits give high values
How it was run: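 Measured value is growth inhibition of a yeast strain bearing a DNA repair alteration, referenced to vehicle-treated cells.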

[17] = at 5.0 µM (retest, dose inferred, filed as 0.5)
[18] = at 50.0 µM (retest, dose inferred, filed as 5.0)

## CC(C)(C)c1ccc(NS(=O)(=O)c2ccc(N)cc2)cc1
[1]; at 1.2 µM
  growth inhibition: -1%
[1]; at 3.7 µM
  growth inhibition: -1%
[1]; at 11.0 µM
  growth inhibition: 1%
[1]; at 33.0 µM
  growth inhibition: 6%
[1]; at 100.0 µM
  growth inhibition: 46%
[2]; at 1.2 µM
  growth inhibition: 1%
[2]; at 3.7 µM
  growth inhibition: 2%
[2]; at 11.0 µM
  growth inhibition: 3%
[2]; at 33.0 µM
  growth inhibition: 3%
[2]; at 100.0 µM
  growth inhibition: 12%
[3]; at 1.2 µM
  growth inhibition: 4%
[3]; at 3.7 µM
  growth inhibition: 8%
[3]; at 11.0 µM
  growth inhibition: 10%
[3]; at 33.0 µM
  growth inhibition: 11%
[3]; at 100.0 µM
  growth inhibition: 14%
[4]; at 1.2 µM
  growth inhibition: 0%
[4]; at 3.7 µM
  growth inhibition: -1%
[4]; at 11.0 µM
  growth inhibition: 1%
[4]; at 33.0 µM
  growth inhibition: 2%
[4]; at 100.0 µM
  growth inhibition: 28%
[5]; at 1.2 µM
  growth inhibition: 4%
[5]; at 3.7 µM
  growth inhibition: 3%
[5]; [17]
  growth inhibition: 0%
[5]; at 11.0 µM
  growth inhibition: 14%
[5]; at 33.0 µM
  growth inhibition: 9%
[5]; [18]
  growth inhibition: -22%
[5]; at 50.0 µM
  growth inhibition: 98.3% (active)
[5]; at 100.0 µM
  growth inhibition: 37%
[6]; at 1.2 µM
  growth inhibition: 4%
[6]; at 3.7 µM
  growth inhibition: 4%
[6]; [17]
  growth inhibition: 6%
[6]; at 11.0 µM
  growth inhibition: 6%
[6]; at 33.0 µM
  growth inhibition: 7%
[6]; [18]
  growth inhibition: -5%
[6]; at 50.0 µM
  growth inhibition: 94.3% (active)
[6]; at 100.0 µM
  growth inhibition: 38%
[7]; at 1.2 µM
  growth inhibition: 1%
[7]; at 3.7 µM
  growth inhibition: -1%
[7]; at 11.0 µM
  growth inhibition: 1%
[7]; at 33.0 µM
  growth inhibition: 2%
[7]; at 100.0 µM
  growth inhibition: 40%
[8]; [17]
  growth inhibition: 0%
[8]; [18]
  growth inhibition: -16%
[8]; at 50.0 µM
  growth inhibition: 96.3% (active)
[9]; at 1.2 µM
  growth inhibition: 4%
[9]; at 3.7 µM
  growth inhibition: 2%
[9]; at 11.0 µM
  growth inhibition: 1%
[9]; at 33.0 µM
  growth inhibition: 4%
[9]; at 100.0 µM
  growth inhibition: 19%
[10]; [17]
  growth inhibition: 34%
[10]; [18]
  growth inhibition: -111%
[10]; at 50.0 µM
  growth inhibition: 98.4% (active)
[11]; at 1.2 µM
  growth inhibition: 0%
[11]; at 3.7 µM
  growth inhibition: 5%
[11]; [17]
  growth inhibition: 28%
[11]; at 11.0 µM
  growth inhibition: 9%
[11]; at 33.0 µM
  growth inhibition: 18%
[11]; [18]
  growth inhibition: -8%
[11]; at 50.0 µM
  growth inhibition: 95.8% (active)
[11]; at 100.0 µM
  growth inhibition: 12%
[12]; at 1.2 µM
  growth inhibition: 0%
[12]; at 3.7 µM
  growth inhibition: 1%
[12]; at 11.0 µM
  growth inhibition: 1%
[12]; at 33.0 µM
  growth inhibition: 4%
[12]; at 100.0 µM
  growth inhibition: 41%
[13]; at 1.2 µM
  growth inhibition: 5%
[13]; at 3.7 µM
  growth inhibition: 3%
[13]; at 11.0 µM
  growth inhibition: 7%
[13]; at 33.0 µM
  growth inhibition: -13%
[13]; at 100.0 µM
  growth inhibition: 48%
[14]; at 1.2 µM
  growth inhibition: 3%
[14]; at 3.7 µM
  growth inhibition: 6%
[14]; at 11.0 µM
  growth inhibition: 14%
[14]; at 33.0 µM
  growth inhibition: 17%
[14]; at 100.0 µM
  growth inhibition: 60%
[15]; [17]
  growth inhibition: -5%
[15]; [18]
  growth inhibition: -5%
[15]; at 50.0 µM
  growth inhibition: 97.2% (active)
[16]; at 1.2 µM
  growth inhibition: 3%
[16]; at 3.7 µM
  growth inhibition: 3%
[16]; at 11.0 µM
  growth inhibition: 15%
[16]; at 33.0 µM
  growth inhibition: 23%
[16]; at 100.0 µM
  growth inhibition: 54%
